Measurements published in PubChem BioAssay AID2289 (National Center for Advancing Translational Sciences (NCATS), 2010).
Several values for one entry are separate records, joined by “and”; a condition that tells them apart may be missing. Identical values can stand only once. The whole screen tested about 340,000 compounds, of which about 3,300 (0.97%) were called active. Roughly 9% stayed inconclusive and do not appear here. Calls come from the whole dose curve; as a rule, active = well fitted inhibition curve with a large enough effect; inconclusive = small, poorly fitted or top-dose-only effect, or effect the other way; inactive = flat fitted curve, though single readings scatter. This is one part of the list.

assay: qHTS Assay for Modulators of miRNAs and/or Inhibitors of miR-21; conditions: HeLa miR-21-FLuc reporter, luciferase luminescence, 48 h; actives lower the signal; note: nearly all actives have a fitted effect of over 55% in size
How it was run: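 HeLa cells endogenously expressing miR-21, stably carrying CMV-driven firefly luciferase with a downstream miR-21 binding site, 2000 cells/well. Titrations up to approximately 40 uM, 48 hours; luciferase luminescence read.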
Potency is the fitted concentration of half-maximal effect.

Potency, active:
O=c1cc(-c2ccccc2F)oc2ccccc12 5.21 µM, COc1ccc(-c2cc(=O)c3ccccc3o2)cc1 5.85 µM, Fc1cccc2sc(Nc3nc4cc5c(cc4s3)OCO5)nc12 3.69 µM, Fc1cccc2sc(Nc3nc4cc5c(cc4s3)OCCO5)nc12 0.208 µM, O=C(O)c1ccc(N=Nc2c(O)[nH]c3cc(Cl)ccc23)cc1 0.165 µM, O=C(O)c1ccc(N=Nc2c(O)[nH]c3ccc(Br)cc23)cc1 3.69 µM, COc1cc2c(cc1OC)-c1cc(Nc3ccc4c(c3)OCCO4)nc(=O)n1CC2 8.26 µM, CCc1nc2oc3ccccc3c(=O)c2c(=O)n1-c1ccc(C)cc1 1.65 µM, Cc1cc(C)n2c(nc3ccccc32)c1C(=O)NN 10.4 µM, Clc1cc(Cl)c2nc(N3CCOCC3)sc2c1 16.5 µM, Clc1ccc(-c2nsc(N3CCOCC3)n2)c(Cl)c1 1.04 µM, Fc1ccc2nc(N3CCOCC3)sc2c1 16.5 µM, Nc1nc2c(Cl)cc(Cl)cc2s1 18.5 µM, Fc1ccc2nc(N3CCCC3)sc2c1 4.14 µM, COc1ccc(/C=C/C(=O)c2ccc[nH]2)cc1OC 5.21 µM, O=C(/C=C/c1ccc2c(c1)OCO2)c1ccc[nH]1 3.69 µM, COc1ccc(/C=C/C(=O)c2ccc[nH]2)c(OC)c1OC 14.7 µM, CC(C)CCNC(=O)c1ccc(-c2ccccc2)cc1 8.26 µM, CC(CCc1ccccc1)NC(=O)C(=O)Nc1ccccc1 (configuration not stated) 1.65 µM, O=C(NCc1ccccn1)C(=O)Nc1ccccc1 6.56 µM, CC(C)CCNC(=O)C(=O)Nc1ccccc1 2.07 µM, CS(=O)(=O)c1cnc2c(-c3ccc(F)cc3)cnn2c1N 1.85 µM, CS(=O)(=O)c1cnc2c(-c3ccsc3)cnn2c1N 5.21 µM, O=C(c1ccccc1)c1ccc2c(c1)OCCCO2 2.07 µM, O=C(CCc1ccccc1)c1ccc2c(c1)OCCCO2 3.69 µM, O/N=C(/CCc1ccccc1)c1ccc2c(c1)OCCO2 7.36 µM, Cc1cc(O)c(C(=O)Cc2csc(C)n2)c(O)c1 5.85 µM, Cc1oncc1-c1csc(-c2ccccc2)n1 5.21 µM, O=C1C2C(C(=O)N1/N=C/c1cccc([N+](=O)[O-])c1)C1C=CC2C12CC2 (configuration not stated) 18.5 µM, Cc1cccc(NC(=O)Cn2c(/C=C/c3ccccc3)nc3ccccc32)c1 5.85 µM, O=C(Cn1c(/C=C/c2ccccc2)nc2ccccc21)Nc1ccc(F)cc1 5.21 µM, COc1ccc(C2CC(=O)c3ccccc3O2)cc1 (configuration not stated) 16.5 µM, O=C1CC(c2ccc3c(c2)OCCO3)Oc2ccc([N+](=O)[O-])cc21 (configuration not stated) 0.261 µM, O=C1CC(c2ccc3c(c2)OCCO3)Oc2ccccc21 (configuration not stated) 14.7 µM, Cc1ccc2c(c1)OC(c1ccc3c(c1)OCCO3)CC2=O (configuration not stated) 16.5 µM, CC(C)c1nc(C#N)c(NN)o1 16.5 µM, N/C(=N\OC(=O)/C=C/c1ccccc1Cl)c1cccnc1 2.07 µM, N/C(=N\OC(=O)/C=C/c1ccccc1Cl)c1ccncc1 0.414 µM, COc1ccc(-n2nc3cc(C)c(N)c(Br)c3n2)cc1 4.14 µM, CC1CCC/C(=N\Nc2ccc(Cl)c(C(=O)O)c2)C1 (configuration not stated) 6.56 µM, O=[N+]([O-])c1ccc2cn(-c3ccccc3)nc2c1 1.65 µM, Cc1ccsc1/C=N/Nc1ncnc2nc[nH]c12 3.29 µM, Fc1ccccc1/C=N/Nc1ncnc2nc[nH]c12 5.21 µM, C(=N\Nc1ncnc2nc[nH]c12)/c1cccs1 4.14 µM, Cc1ccccc1/C=N/Nc1ncnc2nc[nH]c12 6.56 µM, COc1ccc(/C=N/N=C(\N)c2nonc2N)cc1OC 7.36 µM, COc1cccc(/C=N/N=C(\N)c2nonc2N)c1O 3.69 µM, COc1ccccc1/C=N\N=C(\N)c1ccccn1 2.07 µM, N/C(=N\N=C\c1ccc(O)c(O)c1)c1nonc1N 8.26 µM, N/C(=N\N=C\c1ccc(Br)o1)c1nonc1N 3.29 µM, COc1ccccc1OCc1cc(-c2ccccc2)no1 3.69 µM, Cc1cccc(OCc2cc(-c3ccccc3)no2)c1C 7.36 µM, Cc1ccc(-c2cc(N)n(-c3ccc(F)cc3)n2)cc1 4.14 µM, Cc1ccc(-c2cc(N)n(-c3ccc(C)cc3)n2)cc1 11.7 µM and 1.85 µM, O=C(O)c1cc(-c2ccc(C(F)(F)F)cc2)nc2n[nH]c(-c3ccccc3)c12 0.585 µM, COc1ccc(-c2csc(-c3cccs3)n2)cc1OC 6.56 µM, COc1ccc(-c2ccc3ccccc3n2)cc1OC 2.07 µM, COc1ccc(-c2csc(-c3cccs3)n2)c(OC)c1 1.04 µM, COc1ccc(-c2nc(-c3ccc(O)cc3O)cs2)cc1OC 5.85 µM, COc1ccc(Nc2nc(-c3cccs3)cs2)c(OC)c1 1.04 µM, Cc1ccc(/C=C2\OC(=O)c3ccccc32)cc1 3.69 µM, O=C(O)c1cc(N/N=C/c2ccc3c(c2)OCCO3)ccc1Cl 0.293 µM, Clc1ccccc1N/N=C/c1ccc2c(c1)OCO2 2.93 µM, CSc1nsc(N/N=C/c2ccc3c(c2)OCO3)c1C#N 0.826 µM, O=C(O)c1cc(N/N=C/c2ccc(N3CCOCC3)cc2)ccc1Cl 2.07 µM, CN(C)c1ccc(C(=O)/C=C/c2ccccc2)cc1 5.21 µM, CN(C)c1ccc(/C=C/C(=O)c2ccccc2O)cc1 4.14 µM, O=C1C(C=Nc2ccc(F)cc2)=C(O)c2ccccc21 2.07 µM, Cn1ccsc1=NC(=O)c1ccc(S(=O)(=O)C(F)F)cc1 7.36 µM, Cn1ccsc1=NC(=O)c1cccc(OC(F)F)c1 2.33 µM, Cc1cccc(C(=O)N=c2sccn2C)c1[N+](=O)[O-] 4.65 µM, COC(=O)c1ccc(C(=O)N=c2sccn2C)cc1 4.14 µM
